Measured values published in PubChem BioAssay AID1159580 (chemical genetic matrix, 2015).
Hit rate of the full screen: of about 5,500 compounds, about 2,000 (36%) were called active. Inconclusive results (about 18%) are left out. No stated cut-off is given here; in the data, active means normalized growth mostly below about 0.91 (no sharp cut-off); inconclusive means no clear call, values can overlap the other calls; inactive means mostly above about 0.92. The list shows a part of the results.

Assay: chemical genetic growth profiling, strain panel (AID 1159580);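 further: tested at 20 µM; growth read once vehicle control cultures reached saturation at 30 °C; 1 = growth at the plate median or of vehicle wells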
Conditions: S. cerevisiae deletion strains, growth OD
[1] = locus YDL101C, strain DUN1, stronger effect = lower value
[2] = locus YHR030C, strain SLT2, stronger effect = lower value

Measured: normalized growth

FC(F)(F)c1cccc(NC(=S)Nc2ccccc2)c1
inactive: locus YAR019C, strain CDC15, stronger effect = lower value 0.983 | locus YBL105C, strain PKC1, stronger effect = lower value 0.98 | locus YBR135W, strain CKS1, stronger effect = lower value 0.975 | locus YBR136W, strain MEC1, stronger effect = lower value 0.979 | locus YBR160W, strain CDC28, stronger effect = lower value 0.981 | locus YDL017W, strain CDC7, stronger effect = lower value 0.987 | locus YDL028C, strain MPS1, stronger effect = lower value 0.98 | [1] 0.989 | locus YDL108W, strain KIN28, stronger effect = lower value 0.978 | locus YDL132W, strain cdc53, stronger effect = lower value 0.966 | locus YDL214C, strain PRR2, stronger effect = lower value 0.949 | locus YDR052C, strain DBF4, stronger effect = lower value 0.996 | locus YDR054C, strain cdc34, stronger effect = lower value 0.982 | locus YDR226W, strain ADK1, stronger effect = lower value 0.98 | locus YDR477W, strain SNF1, stronger effect = lower value 0.954 | locus YER123W, strain YCK3, stronger effect = lower value 0.96 | locus YER133W, strain GLC7, stronger effect = lower value 0.958 | locus YFL009W, strain cdc4, stronger effect = lower value 0.973 | locus YFL029C, strain CAK1, stronger effect = lower value 0.983 | locus YFR003C, strain YPI1, stronger effect = lower value 0.982 | locus YFR019W, strain FAB1, stronger effect = lower value 0.962 | locus YFR028C, strain CDC14, stronger effect = lower value 0.967 | locus YGR040W, strain KSS1, stronger effect = lower value 0.941 | locus YGR052W, strain FMP48, stronger effect = lower value 0.974 | locus YGR092W, strain DBF2, stronger effect = lower value 0.883 | [2] 1 | locus YHR079C, strain IRE1, stronger effect = lower value 1.04 | locus YHR082C, strain KSP1, stronger effect = lower value 1 | locus YHR205W, strain SCH9, stronger effect = lower value 0.951 | locus YIL147C, strain SLN1, stronger effect = lower value 0.977 | locus YJL095W, strain BCK1, stronger effect = lower value 0.882 | locus YJL128C, strain PBS2, stronger effect = lower value 0.959 | locus YJL157C, strain FAR1, stronger effect = lower value 0.941 | locus YJR016C, strain ILV3, stronger effect = lower value 0.968 | locus YJR066W, strain TOR1 (second series), stronger effect = lower value 0.897 | locus YJR066W, strain TOR1, stronger effect = lower value 0.989 | locus YKL048C, strain ELM1, stronger effect = lower value 1 | locus YKL067W, strain YNK1, stronger effect = lower value 0.961 | locus YKL101W, strain HSL1, stronger effect = lower value 0.955 | locus YKL193C, strain SDS22, stronger effect = lower value 0.973 | locus YKL203C, strain TOR2, stronger effect = lower value 0.995 | locus YLR113W, strain HOG1, stronger effect = lower value 0.962 | locus YLR133W, strain CKI1, stronger effect = lower value 0.947 | locus YLR403W, strain SFP1, stronger effect = lower value 0.899 | locus YML070W, strain DAK1, stronger effect = lower value 0.966 | locus YMR001C, strain CDC5, stronger effect = lower value 0.98 | locus YMR205C, strain PFK2 (second series), stronger effect = lower value 0.991 | locus YMR277W, strain FCP1, stronger effect = lower value 0.97 | locus YNL006W, strain LST8, stronger effect = lower value 0.985 | locus YNL020C, strain ARK1, stronger effect = lower value 0.974 | locus YNL161W, strain CBK1, stronger effect = lower value 0.981 | locus YNL183C, strain NPR1, stronger effect = lower value 1 | locus YNL207W, strain RIO2, stronger effect = lower value 0.967 | locus YNL222W, strain SSU72, stronger effect = lower value 0.981 | locus YNL307C, strain MCK1 (second series), stronger effect = lower value 0.896 | locus YOL078W, strain AVO1, stronger effect = lower value 0.967 | locus YOL136C, strain PFK27, stronger effect = lower value 0.95 | locus YOR061W, strain CKA2, stronger effect = lower value 0.952 | locus YOR119C, strain RIO1, stronger effect = lower value 1.02 | locus YOR231W, strain MKK1, stronger effect = lower value 0.95 | locus YOR329C, strain SCD5, stronger effect = lower value 0.989 | locus YPL031C, strain PHO85, stronger effect = lower value 0.952 | locus YPL153C, strain RAD53, stronger effect = lower value 0.954 | locus YPL204W, strain HRR25, stronger effect = lower value 0.934 | locus YPL209C, strain IPL1, stronger effect = lower value 0.978 | locus YPL256C, strain CLN2, stronger effect = lower value 1.1 | locus YPR025C, strain CCL1, stronger effect = lower value 0.982 | locus YPR106W, strain ISR1, stronger effect = lower value 0.987 | locus YPR111W, strain DBF20, stronger effect = lower value 0.969 | strain NNK1, stronger effect = lower value 0.982 | strain TSCII, stronger effect = lower value 0.975

CC(C)(C)C(=O)NC(=S)Nc1cccc(C(F)(F)F)c1
active: locus YAL013W, strain DEP1, stronger effect = lower value 0.925 | locus YDL134C, strain PPH21, stronger effect = lower value 0.804 | [2] 0.527 | locus YLR039C, strain RIC1, stronger effect = lower value 0.401 | locus YLR085C, strain ARP6, stronger effect = lower value 0.397 | locus YLR262C, strain YPT6, stronger effect = lower value 0.474 | locus YML094W, strain GIM5, stronger effect = lower value 0.846 | locus YNL298W, strain CLA4 (second series), stronger effect = lower value 0.676 | locus YNR030W, strain Alg12, stronger effect = lower value 0.722 | locus YOL006C, strain TOP1, stronger effect = lower value 0.238 | locus YPL055C, strain LGE1, stronger effect = lower value 0.785 | locus YPL241C, strain CIN2, stronger effect = lower value 0.755 | locus YPR135W, strain CTF4, stronger effect = lower value 0.569
inactive: locus YBR229C, strain ROT2, stronger effect = lower value 0.989 | [1] 0.984 | locus YDR150W, strain NUM1, stronger effect = lower value 0.91 | locus YEL061C, strain CIN8, stronger effect = lower value 0.944 | locus YGR078C, strain PAC10, stronger effect = lower value 0.959 | locus YGR229C, strain SMI1, stronger effect = lower value 0.959 | locus YHR087W, strain rtc3, stronger effect = lower value 0.99 | locus YJL187C, strain SWE1, stronger effect = lower value 0.987 | locus YJR043C, strain POL32, stronger effect = lower value 0.957 | locus YJR075W, strain HOC1, stronger effect = lower value 0.977 | locus YLR058C, strain SHM2 (second series), stronger effect = lower value 0.966 | locus YMR219W, strain ESC1, stronger effect = lower value 0.978 | locus YMR263W, strain SAP30, stronger effect = lower value 0.953 | locus YNL153C, strain GIM3, stronger effect = lower value 0.955 | locus YNL322C, strain KRE1, stronger effect = lower value 0.984
